Test results taken from PubChem BioAssay AID372 (MTDP, 2006).
Screen size: about 100,000 compounds; about 770 (0.77%) were called active. This is one part of a sample in which actives are shown more often than they occur. Rule as the data show it: active = inhibition above about 50%; inactive = the rest.

The molecules below were run against Gag-Pol polyprotein (Human immunodeficiency virus type 1 group M subtype B (isolate HXB2)) (UniProt P04585) (assay: RNase H inhibition, HIV 1 Gag Pol polyprotein, FRET biochemical assay, screening (AID 372)). Conditions: HIV-1 RT RNase H, FRET RNA/DNA substrate fluorescence; at 10 µM; stronger effect = higher value.

Structure (SMILES) | inhibition
C=CCOc1ccccc1/C=N/NC(=O)c1cccc(I)c1 | 10% (inactive)
O=C(Nc1ccc2oc(-c3ccc(F)cc3)nc2c1)c1cc(Br)ccc1Cl | 2% (inactive)
COC(=O)c1c(NC(=O)c2ccco2)sc(C)c1C | 15% (inactive)
Oc1c(Br)cc(/C=N/Nc2nnc3c(n2)[nH]c2ccccc23)c(O)c1Br | 12% (inactive)
COc1ccc(OC)c(S(=O)(=O)n2nnc3ccccc32)c1 | 3% (inactive)
COc1cc(C(=O)O)c(-n2c(C)ccc2C)cc1OC | 13% (inactive)
COc1ccc(C(=O)Nc2ccc3nn(-c4ccccc4)nc3c2)cc1[N+](=O)[O-] | 18% (inactive)
O=C(CSc1nc2ccccc2s1)Nc1ccc(F)c([N+](=O)[O-])c1 | 2% (inactive)
Cc1nc2ccccn2c1-c1csc(Nc2ccc([N+](=O)[O-])cc2)n1 | 14% (inactive)
CN(C)c1ccc(/C=C(\C#N)c2nc(-c3ccc4c(c3)OCO4)cs2)cc1 | 16% (inactive)
CCOC(=O)C1=C(C)N=c2s/c(=C/c3ccc(-c4ccc(C)c([N+](=O)[O-])c4)o3)c(=O)n2C1c1ccc(N(C)C)cc1 (centres undefined) | 43% (inactive)
O=C1c2ccccc2C(=O)N1c1ccc(-c2nc3ccccc3[nH]2)cc1 | 0% (inactive)
Cc1cc(C)c(S(=O)(=O)Nc2cc(Br)c(O)c3ccccc23)c(C)c1 | 18% (inactive)
Cc1ccc(OCCOc2cccc(/C=C3\SC(=S)NC3=O)c2)c(C)c1 | 40% (inactive)
CCOC(=O)C1=C(C)N=c2s/c(=C\c3ccc(Br)cc3)c(=O)n2C1c1ccc(OC)c(OC)c1 (centres undefined) | 0% (inactive)
Cc1cc([N+](=O)[O-])ccc1-c1ccc(/C=C2/C(=O)NC(=O)N(c3ccccc3)C2=O)o1 | 17% (inactive)
CC(=O)C1C(=O)C=C(c2cccs2)CC1c1ccccc1 (centres undefined) | 0% (inactive)
Cc1nc2sccn2c1-c1csc(Nc2ccc(O)cc2)n1 | 12% (inactive)
O=[N+]([O-])c1cc(C=Nn2c(-c3ccc(Cl)cc3Cl)n[nH]c2=S)ccc1Cl | 37% (inactive)
COc1ccc(C(=O)Nc2ccc(NC(=O)c3ccccc3)cc2)cc1[N+](=O)[O-] | 23% (inactive)
Cc1ccc(C(=O)/C=C/c2ccc(OCc3ccccc3)cc2)cc1 | 4% (inactive)
Oc1ccc(/C=N/n2c(-c3ccccc3)n[nH]c2=S)cc1O | 55% (active)

Structure (SMILES) | inhibition
Cc1ccc(S(=O)(=O)c2nc(N)sc2Cl)cc1 | 30% (inactive)
CCOC(=O)c1c(NC(=O)COc2ccc(Cl)cc2C)sc(C(N)=O)c1C | 12% (inactive)
O=C(Nc1nc(-c2ccc(Cl)cc2)cs1)c1ccc([N+](=O)[O-])cc1 | 51% (active)
O=C(Cn1cc(/C=C2/C(=O)NC(=S)N(c3ccccc3F)C2=O)c2ccccc21)Nc1ccccc1 | 47% (inactive)
CCc1ccccc1NC(=O)c1ccc(CN2CCc3ccccc3C2)cc1 | 7% (inactive)
CC(C)Cc1ccc(-c2csc(/C(C#N)=C/Nc3ccccc3)n2)cc1 | 0% (inactive)
COc1cc(OC)c(OC)cc1CN1CCN(Cc2ccccn2)CC1 | 5% (inactive)
CC1=NN(c2cccc(Cl)c2)C(=O)/C1=C/c1ccc(-c2ccccc2[N+](=O)[O-])o1 | 1% (inactive)
O=[N+]([O-])c1ccc(N/N=C/c2ccc(Cl)c([N+](=O)[O-])c2)cc1 | 8% (inactive)
CC(C)(C)C1=CC(C(C)(C)C)=C(Cl)C(=O)C1=O | 69% (active)
COc1cc(/C=C/C(=O)c2c(-c3ccccc3)c3cc(Cl)ccc3[nH]c2=O)cc(Br)c1OC | 26% (inactive)
CC(=O)Nc1ccc(-c2nc(-c3ccccc3)c3cc(NC(C)=O)ccc3n2)cc1 | 8% (inactive)
COC(=O)c1ccc(COc2ccc3c(c2)oc(=O)c2ccccc23)cc1 | 48% (inactive)
CCOc1ccc(C(=O)NCc2ccco2)cc1OCC | 50% (active)
Cc1cc(C)c(NC(=O)C(C)Sc2nnc(-c3cccc(F)c3)n2-c2ccccc2)c(C)c1 (centres undefined) | 54% (active)
Cc1ccc(/C(N)=N/OC(=O)c2ccc(C)cc2Cl)cc1 | 10% (inactive)
COC(=O)C1=C(C)N(Cc2ccccc2)C(=O)/C1=C\c1ccccc1Cl | 51% (active)
O=C(Nc1ccc(Cl)cc1)C1CC(=O)N(c2cccc([N+](=O)[O-])c2)C1 (centres undefined) | 4% (inactive)
COc1ccc(OCCOC(=O)Nc2ccc(Cl)c(Cl)c2)cc1 | 34% (inactive)
Cc1ccc(N2NC(=O)/C(=C/c3ccc(Br)cc3)C2=O)cc1C | 15% (inactive)
N#Cc1c(-c2ccc(Br)cc2)cc(-c2ccc3c(c2)OCO3)c(C#N)c1N | 48% (inactive)
C=CCNC(=S)Nc1ccc2nc3c4ccccc4c4ccccc4c3nc2c1 | 24% (inactive)

Structure (SMILES) | inhibition
COc1ccc(-c2csc(/C(C#N)=C\Nc3cc(OC)c(Cl)cc3OC)n2)cc1 | 52% (active)
C[n+]1ccc(C(=O)N/N=C/c2ccc(Cl)cc2Cl)cc1 | 0% (inactive)
O=c1[nH]c(-c2ccncc2)nc2ccccc12 | 68% (active)
CCOC(=O)c1ccc(NC(=O)CSc2nnnn2-c2c(C)cc(C)cc2C)cc1 | 55% (active)
CC(NC(=O)CN1C(=O)c2ccccc2C1=O)c1ccccc1 (centres undefined) | 3% (inactive)
O=C1NC(=S)NC(=O)C1=Cc1ccc(OCc2cccc3ccccc23)c(Br)c1 | 54% (active)
CCCC(=O)Nc1ccc(NC(=O)c2ccccc2[N+](=O)[O-])cc1 | 7% (inactive)
O=C(Nc1cc(C(=O)Nc2ccccc2-c2ccccc2)cc(C(=O)Nc2ccccc2-c2ccccc2)c1)c1ccc([N+](=O)[O-])cc1 | 19% (inactive)
CCOc1ccc(C2=CC(=O)C(c3ccccc3)CC2)cc1 (centres undefined) | 22% (inactive)
COC(=O)C1=C(C)NC(C)=C(C(=O)OC)C1c1cn(-c2ccccc2)nc1-c1ccco1 | 4% (inactive)
CCOc1ccc(C(=O)NC(=S)Nc2ccc(C)cc2)cc1Br | 11% (inactive)
Cc1ccc(-c2nc3cc(NC(=O)c4ccc([N+](=O)[O-])o4)ccc3o2)cc1Br | 54% (active)
O=C(/C=C/c1ccccc1)NC(=S)Nc1ccc(NC(=O)c2ccccc2)cc1 | 9% (inactive)
O=C(Nc1ccc(Br)cc1)C1C2/C=C\CCCCC21 (centres undefined) | 9% (inactive)
CCCC(=O)Nc1ccc(NC(=O)c2ccc(-c3ccc([N+](=O)[O-])cc3OC)o2)cc1 | 56% (active)
CCOc1ccccc1C=Nn1c(-c2ccc(Cl)cc2Cl)n[nH]c1=S | 15% (inactive)
COC(=O)c1ccc(/C=C2\SC(=NCc3ccccc3)N(Cc3ccccc3)C2=O)cc1 | 59% (active)
CC1=C(C(=O)OCc2ccccc2)C(c2ccc(C)s2)NC(=O)N1 (centres undefined) | 55% (active)
O=C(COC(=O)c1cc(-c2ccccc2)nc2ccc(Cl)cc12)c1ccc([N+](=O)[O-])cc1 | 4% (inactive)
CC1=C(C(=O)Nc2ccc(Br)cc2)C(c2ccc(Br)cc2)NC(=S)N1 (centres undefined) | 11% (inactive)
